# Test results reported in PMC7862700, “An all-to-all approach to the identification of sequence-specific readers for epigenetic DNA modifications on cytosine”.
# What was measured:
# Test in all cases: DAPPL (digital affinity profiling via proximity ligation, sequencing); 10 mM Tris-HCl pH 7.5, 50 mM NaCl, 1 mM DTT, 4% glycerol, room temperature, 30 min; GST-TFs on glutathione beads, 16-mer random dsDNA library, 0.1% formaldehyde crosslink after washing; high values mean tight binding
# [1] = biological target: T1, FLI1 (Homo sapiens, UniProt Q01543 1-452); settings: protein: recombinant; tags: N-terminal GST; dsDNA, one strand shown
# T1 sequence: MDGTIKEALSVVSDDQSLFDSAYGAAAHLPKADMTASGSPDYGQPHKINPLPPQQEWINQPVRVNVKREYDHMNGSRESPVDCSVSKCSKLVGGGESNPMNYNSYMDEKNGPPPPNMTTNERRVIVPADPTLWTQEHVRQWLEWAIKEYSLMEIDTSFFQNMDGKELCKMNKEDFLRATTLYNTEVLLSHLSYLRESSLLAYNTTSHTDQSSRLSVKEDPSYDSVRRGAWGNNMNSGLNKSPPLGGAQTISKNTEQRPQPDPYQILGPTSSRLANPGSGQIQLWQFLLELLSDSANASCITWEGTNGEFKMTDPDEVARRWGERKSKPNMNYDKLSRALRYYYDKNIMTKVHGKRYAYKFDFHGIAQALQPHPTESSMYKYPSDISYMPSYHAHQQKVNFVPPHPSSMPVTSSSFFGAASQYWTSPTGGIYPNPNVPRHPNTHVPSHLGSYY
# How it was run: (§1)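 Pools of DNA-barcoded human transcription factors, expressed in yeast as GST fusions on glutathione beads and combined with a tag-only sample, were incubated with 200 nmole of a 16-mer random double-stranded DNA library. Incubation took 30 min at room temperature in Tris/NaCl/DTT/glycerol buffer and was followed by washing, 0.1% formaldehyde crosslinking, proximity ligation (BsaI/T4 ligase, 1 h, 37 °C), PCR amplification and sequencing on an Illumina NextSeq500. Binding signal is the ratio of a hexamer's read frequency for a factor to its frequency for the tag-only sample.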
# [2] = biological target: T2, ELK1 (Homo sapiens, UniProt P19419 1-428); settings: protein: recombinant; tags: N-terminal GST; dsDNA, one strand shown
# T2 sequence: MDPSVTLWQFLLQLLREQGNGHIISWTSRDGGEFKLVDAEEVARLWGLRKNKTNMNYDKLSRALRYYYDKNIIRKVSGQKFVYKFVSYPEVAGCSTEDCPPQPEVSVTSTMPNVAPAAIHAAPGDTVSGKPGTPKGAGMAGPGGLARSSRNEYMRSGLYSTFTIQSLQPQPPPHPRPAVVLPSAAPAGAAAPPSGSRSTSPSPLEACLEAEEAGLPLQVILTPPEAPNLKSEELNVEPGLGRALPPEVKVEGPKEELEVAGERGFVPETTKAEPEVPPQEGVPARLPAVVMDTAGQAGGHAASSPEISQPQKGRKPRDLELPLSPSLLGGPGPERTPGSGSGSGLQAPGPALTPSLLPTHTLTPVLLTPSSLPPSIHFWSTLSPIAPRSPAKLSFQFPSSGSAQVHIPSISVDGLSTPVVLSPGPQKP
# How it was run: as §1
# [3] = biological target: T3, GABPA (Homo sapiens, UniProt Q06546 1-454); settings: protein: recombinant; tags: N-terminal GST; dsDNA, one strand shown
# T3 sequence: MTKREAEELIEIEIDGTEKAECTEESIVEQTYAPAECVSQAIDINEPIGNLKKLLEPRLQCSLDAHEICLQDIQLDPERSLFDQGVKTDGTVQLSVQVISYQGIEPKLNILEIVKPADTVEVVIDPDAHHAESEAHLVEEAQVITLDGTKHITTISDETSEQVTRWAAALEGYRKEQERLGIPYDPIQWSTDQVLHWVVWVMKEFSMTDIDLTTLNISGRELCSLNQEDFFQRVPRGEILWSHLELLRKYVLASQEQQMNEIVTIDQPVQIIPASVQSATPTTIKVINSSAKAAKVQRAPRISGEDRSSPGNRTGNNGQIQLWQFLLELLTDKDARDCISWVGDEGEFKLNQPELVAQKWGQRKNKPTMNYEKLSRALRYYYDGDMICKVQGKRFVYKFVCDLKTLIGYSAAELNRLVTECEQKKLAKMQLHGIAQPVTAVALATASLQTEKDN
# How it was run: as §1
# [4] = biological target: T4, ERG (Homo sapiens, UniProt P11308 1-479); settings: protein: recombinant; tags: N-terminal GST; dsDNA, one strand shown
# T4 sequence: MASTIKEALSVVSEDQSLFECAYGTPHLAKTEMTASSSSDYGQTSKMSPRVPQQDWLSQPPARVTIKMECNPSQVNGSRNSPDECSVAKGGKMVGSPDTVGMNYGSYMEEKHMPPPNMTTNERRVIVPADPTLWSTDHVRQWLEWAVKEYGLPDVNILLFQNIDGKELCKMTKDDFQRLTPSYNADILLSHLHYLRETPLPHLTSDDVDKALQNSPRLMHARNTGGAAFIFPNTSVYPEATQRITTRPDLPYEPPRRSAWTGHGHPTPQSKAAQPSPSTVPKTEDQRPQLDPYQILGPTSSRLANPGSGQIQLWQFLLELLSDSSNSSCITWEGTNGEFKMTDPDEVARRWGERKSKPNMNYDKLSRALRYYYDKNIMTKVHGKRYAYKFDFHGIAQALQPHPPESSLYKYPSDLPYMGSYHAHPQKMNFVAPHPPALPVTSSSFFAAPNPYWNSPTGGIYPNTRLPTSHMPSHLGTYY
# How it was run: as §1
# [5] = biological target: ELF1 (Homo sapiens, UniProt P32519 1-619); settings: protein: recombinant; tags: N-terminal GST; dsDNA, one strand shown
# Sequence of ELF1 (P32519 whole entry): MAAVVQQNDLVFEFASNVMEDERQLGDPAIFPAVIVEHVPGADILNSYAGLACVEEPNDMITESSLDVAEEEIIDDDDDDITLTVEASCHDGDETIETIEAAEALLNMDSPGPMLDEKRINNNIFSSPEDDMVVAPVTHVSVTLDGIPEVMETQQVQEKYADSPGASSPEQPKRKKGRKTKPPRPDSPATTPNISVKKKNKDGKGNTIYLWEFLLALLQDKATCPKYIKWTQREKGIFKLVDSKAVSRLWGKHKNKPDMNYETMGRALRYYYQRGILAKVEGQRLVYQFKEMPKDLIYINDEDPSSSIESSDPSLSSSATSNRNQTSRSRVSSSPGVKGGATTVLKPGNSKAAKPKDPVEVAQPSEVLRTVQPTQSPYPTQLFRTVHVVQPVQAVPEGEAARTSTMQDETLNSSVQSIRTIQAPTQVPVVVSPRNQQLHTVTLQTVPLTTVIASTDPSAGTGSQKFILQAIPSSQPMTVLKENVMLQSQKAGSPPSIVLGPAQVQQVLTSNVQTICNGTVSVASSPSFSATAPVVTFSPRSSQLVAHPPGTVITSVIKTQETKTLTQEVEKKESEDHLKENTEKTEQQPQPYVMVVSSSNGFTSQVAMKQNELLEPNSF
# How it was run: as §1
# [6] = biological target: T5, EHF (Homo sapiens, UniProt Q9NZC4 1-300); settings: protein: recombinant; tags: N-terminal GST; dsDNA, one strand shown
# T5 sequence: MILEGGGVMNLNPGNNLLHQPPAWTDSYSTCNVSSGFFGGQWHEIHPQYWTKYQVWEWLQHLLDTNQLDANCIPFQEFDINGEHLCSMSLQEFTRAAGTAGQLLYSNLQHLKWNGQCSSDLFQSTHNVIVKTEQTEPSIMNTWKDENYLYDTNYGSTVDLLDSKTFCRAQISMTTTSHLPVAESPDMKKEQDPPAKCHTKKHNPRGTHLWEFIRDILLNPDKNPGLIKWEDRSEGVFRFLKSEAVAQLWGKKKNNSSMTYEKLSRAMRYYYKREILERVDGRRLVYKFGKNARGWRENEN
# How it was run: as §1
# [7] = biological target: SPI1 (Homo sapiens, UniProt P17947 1-270); settings: protein: recombinant; tags: N-terminal GST; dsDNA, one strand shown
# How it was run: as §1
# [8] = biological target: SPIB (Homo sapiens, UniProt Q01892 1-262); settings: protein: recombinant; tags: N-terminal GST; dsDNA, one strand shown
# Sequence of SPIB (Q01892 whole entry): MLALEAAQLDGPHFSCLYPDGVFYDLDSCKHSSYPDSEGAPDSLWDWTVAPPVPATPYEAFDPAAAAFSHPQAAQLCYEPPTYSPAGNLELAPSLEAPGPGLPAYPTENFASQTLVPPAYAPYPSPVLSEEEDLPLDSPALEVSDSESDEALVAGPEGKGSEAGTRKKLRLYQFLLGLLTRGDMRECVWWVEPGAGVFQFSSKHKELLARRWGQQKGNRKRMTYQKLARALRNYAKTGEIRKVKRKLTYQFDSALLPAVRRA
# How it was run: as §1
# [9] = biological target: T6, ELK3 (Homo sapiens, UniProt P41970 1-407); settings: protein: recombinant; tags: N-terminal GST; dsDNA, one strand shown
# T6 sequence: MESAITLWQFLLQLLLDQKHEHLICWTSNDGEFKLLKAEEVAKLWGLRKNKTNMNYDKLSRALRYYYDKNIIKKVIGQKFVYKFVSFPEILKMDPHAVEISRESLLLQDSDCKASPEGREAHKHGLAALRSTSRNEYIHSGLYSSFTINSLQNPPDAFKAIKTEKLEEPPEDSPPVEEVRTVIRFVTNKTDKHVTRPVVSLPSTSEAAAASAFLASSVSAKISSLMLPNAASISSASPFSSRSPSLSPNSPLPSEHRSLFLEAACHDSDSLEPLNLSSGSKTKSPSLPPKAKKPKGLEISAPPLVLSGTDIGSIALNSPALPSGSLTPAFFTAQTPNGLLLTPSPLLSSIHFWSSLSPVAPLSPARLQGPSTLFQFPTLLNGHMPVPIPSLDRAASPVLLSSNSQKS
# How it was run: as §1
# [10] = biological target: T7, FEV (Homo sapiens, UniProt Q99581 1-238); settings: protein: recombinant; tags: N-terminal GST; dsDNA, one strand shown
# T7 sequence: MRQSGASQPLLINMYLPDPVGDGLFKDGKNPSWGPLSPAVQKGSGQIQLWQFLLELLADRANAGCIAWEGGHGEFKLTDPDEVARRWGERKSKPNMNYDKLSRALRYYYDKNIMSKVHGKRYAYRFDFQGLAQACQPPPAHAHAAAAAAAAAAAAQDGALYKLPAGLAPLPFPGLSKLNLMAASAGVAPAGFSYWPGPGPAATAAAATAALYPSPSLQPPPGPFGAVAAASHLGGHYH
# How it was run: as §1
# [11] = biological target: ETV5 (Homo sapiens, UniProt P41161 1-510); settings: protein: recombinant; tags: N-terminal GST; dsDNA, one strand shown
# Sequence of ETV5 (P41161 whole entry): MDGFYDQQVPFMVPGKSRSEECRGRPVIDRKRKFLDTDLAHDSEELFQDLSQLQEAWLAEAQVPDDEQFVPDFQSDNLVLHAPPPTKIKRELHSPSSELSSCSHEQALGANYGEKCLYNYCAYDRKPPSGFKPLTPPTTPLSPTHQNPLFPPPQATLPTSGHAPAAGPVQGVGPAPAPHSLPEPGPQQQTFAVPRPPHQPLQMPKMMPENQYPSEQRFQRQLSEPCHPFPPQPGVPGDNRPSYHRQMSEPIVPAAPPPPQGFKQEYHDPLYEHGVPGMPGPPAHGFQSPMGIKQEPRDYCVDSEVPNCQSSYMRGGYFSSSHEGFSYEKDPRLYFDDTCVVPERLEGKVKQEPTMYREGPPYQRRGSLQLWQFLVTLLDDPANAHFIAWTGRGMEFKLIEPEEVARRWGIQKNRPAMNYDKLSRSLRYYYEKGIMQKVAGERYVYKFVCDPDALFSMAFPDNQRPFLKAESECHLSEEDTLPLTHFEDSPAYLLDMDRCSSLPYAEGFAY
# How it was run: as §1
# [12] = biological target: HSF1 (Homo sapiens, UniProt Q00613 1-529); settings: protein: recombinant; tags: N-terminal GST; chain copies: 3; dsDNA, one strand shown
# Sequence of HSF1 (Q00613 whole entry): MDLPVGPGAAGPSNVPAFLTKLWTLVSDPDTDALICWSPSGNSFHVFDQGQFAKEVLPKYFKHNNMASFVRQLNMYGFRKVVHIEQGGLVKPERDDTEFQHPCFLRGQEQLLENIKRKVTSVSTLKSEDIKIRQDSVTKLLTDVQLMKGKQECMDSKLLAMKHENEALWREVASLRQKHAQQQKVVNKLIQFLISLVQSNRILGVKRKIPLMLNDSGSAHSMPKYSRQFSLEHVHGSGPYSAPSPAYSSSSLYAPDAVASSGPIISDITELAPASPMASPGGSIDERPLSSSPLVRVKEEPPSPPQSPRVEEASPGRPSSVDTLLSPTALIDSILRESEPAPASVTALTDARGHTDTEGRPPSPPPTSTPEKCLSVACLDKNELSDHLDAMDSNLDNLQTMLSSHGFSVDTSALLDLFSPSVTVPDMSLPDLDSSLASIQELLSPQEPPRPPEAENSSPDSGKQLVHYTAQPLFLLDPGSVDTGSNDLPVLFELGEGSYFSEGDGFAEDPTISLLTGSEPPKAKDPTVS
# How it was run: as §1
# [13] = biological target: T8, SPIC (Homo sapiens, UniProt Q8N5J4 1-248); settings: protein: recombinant; tags: N-terminal GST; dsDNA, one strand shown
# T8 sequence: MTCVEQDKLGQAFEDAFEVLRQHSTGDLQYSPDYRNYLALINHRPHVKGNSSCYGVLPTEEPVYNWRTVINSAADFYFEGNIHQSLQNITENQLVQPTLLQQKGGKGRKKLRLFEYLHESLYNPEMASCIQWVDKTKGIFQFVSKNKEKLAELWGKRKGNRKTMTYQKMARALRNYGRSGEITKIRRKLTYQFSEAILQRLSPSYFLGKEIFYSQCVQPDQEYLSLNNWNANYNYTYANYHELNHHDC
# How it was run: as §1
# [14] = biological target: ELF4 (Homo sapiens, UniProt Q99607 1-663); settings: protein: recombinant; tags: N-terminal GST; dsDNA, one strand shown
# Sequence of ELF4 (Q99607 whole entry): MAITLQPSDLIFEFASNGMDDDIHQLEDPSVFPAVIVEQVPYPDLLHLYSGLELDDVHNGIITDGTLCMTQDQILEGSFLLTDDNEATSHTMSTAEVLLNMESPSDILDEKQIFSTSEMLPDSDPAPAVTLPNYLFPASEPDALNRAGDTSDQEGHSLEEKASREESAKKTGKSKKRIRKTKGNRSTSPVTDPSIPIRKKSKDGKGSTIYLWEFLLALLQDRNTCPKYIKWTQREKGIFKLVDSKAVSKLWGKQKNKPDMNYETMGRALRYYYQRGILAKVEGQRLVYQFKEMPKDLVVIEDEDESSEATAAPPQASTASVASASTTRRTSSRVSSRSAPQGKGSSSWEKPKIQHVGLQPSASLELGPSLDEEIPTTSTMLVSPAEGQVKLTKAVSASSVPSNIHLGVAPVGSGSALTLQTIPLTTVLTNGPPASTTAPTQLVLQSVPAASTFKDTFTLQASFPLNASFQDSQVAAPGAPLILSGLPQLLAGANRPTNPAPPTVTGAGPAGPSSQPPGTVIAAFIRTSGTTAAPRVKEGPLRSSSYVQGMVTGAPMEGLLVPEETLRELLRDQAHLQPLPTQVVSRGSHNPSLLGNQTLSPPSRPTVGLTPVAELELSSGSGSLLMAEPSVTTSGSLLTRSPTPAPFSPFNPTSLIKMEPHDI
# How it was run: as §1
# [15] = biological target: T9, ELK4 (Homo sapiens, UniProt P28324-2 1-405); settings: protein: recombinant; tags: N-terminal GST; dsDNA, one strand shown
# T9 sequence: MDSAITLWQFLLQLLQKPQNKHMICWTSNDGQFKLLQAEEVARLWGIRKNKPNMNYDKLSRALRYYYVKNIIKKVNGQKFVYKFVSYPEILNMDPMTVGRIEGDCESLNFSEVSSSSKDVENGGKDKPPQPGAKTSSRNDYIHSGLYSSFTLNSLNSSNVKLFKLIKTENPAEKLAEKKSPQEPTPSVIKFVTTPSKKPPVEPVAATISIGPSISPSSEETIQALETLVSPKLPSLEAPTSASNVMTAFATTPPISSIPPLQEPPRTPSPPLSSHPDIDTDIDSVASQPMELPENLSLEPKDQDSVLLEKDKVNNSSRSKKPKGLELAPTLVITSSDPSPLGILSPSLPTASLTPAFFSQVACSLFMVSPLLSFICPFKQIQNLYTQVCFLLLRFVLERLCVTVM
# How it was run: as §1
# [16] = biological target: T10, ETV2 (Homo sapiens, UniProt O00321 1-342); settings: protein: recombinant; tags: N-terminal GST; dsDNA, one strand shown
# T10 sequence: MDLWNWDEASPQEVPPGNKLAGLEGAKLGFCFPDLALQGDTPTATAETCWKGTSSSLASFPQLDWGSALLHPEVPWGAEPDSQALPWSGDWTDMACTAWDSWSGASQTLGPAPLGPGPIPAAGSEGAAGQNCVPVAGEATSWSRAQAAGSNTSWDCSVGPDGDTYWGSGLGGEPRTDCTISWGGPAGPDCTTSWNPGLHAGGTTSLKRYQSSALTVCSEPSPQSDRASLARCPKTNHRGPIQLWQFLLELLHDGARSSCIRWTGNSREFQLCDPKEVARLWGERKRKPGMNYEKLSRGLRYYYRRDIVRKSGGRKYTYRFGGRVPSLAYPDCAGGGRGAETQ
# How it was run: as §1
# [17] = biological target: T11, ELF3 (Homo sapiens, UniProt P78545 1-371); settings: protein: recombinant; tags: N-terminal GST; dsDNA, one strand shown
# T11 sequence: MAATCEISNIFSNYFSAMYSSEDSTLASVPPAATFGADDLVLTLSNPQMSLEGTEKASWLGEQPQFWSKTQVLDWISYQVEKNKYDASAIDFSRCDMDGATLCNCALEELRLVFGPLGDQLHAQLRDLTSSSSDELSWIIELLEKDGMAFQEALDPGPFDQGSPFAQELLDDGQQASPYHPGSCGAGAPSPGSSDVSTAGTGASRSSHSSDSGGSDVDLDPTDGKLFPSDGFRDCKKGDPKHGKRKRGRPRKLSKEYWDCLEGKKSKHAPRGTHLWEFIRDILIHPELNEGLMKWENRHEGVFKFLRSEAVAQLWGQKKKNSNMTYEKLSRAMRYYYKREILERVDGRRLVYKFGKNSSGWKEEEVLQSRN
# How it was run: as §1
# [18] = biological target: CRX (Homo sapiens, UniProt O43186 1-299); settings: protein: recombinant; tags: N-terminal GST; dsDNA, one strand shown
# Sequence of CRX (O43186 whole entry): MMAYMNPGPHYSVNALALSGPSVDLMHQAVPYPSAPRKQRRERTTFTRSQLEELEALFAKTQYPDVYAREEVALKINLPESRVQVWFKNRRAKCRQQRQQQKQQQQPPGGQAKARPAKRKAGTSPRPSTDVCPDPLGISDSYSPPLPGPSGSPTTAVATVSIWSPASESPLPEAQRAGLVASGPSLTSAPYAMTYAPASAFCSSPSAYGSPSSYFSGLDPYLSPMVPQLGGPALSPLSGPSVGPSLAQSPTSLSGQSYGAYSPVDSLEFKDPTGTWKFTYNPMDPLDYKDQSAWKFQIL
# How it was run: as §1
# [19] = biological target: ETV1 (Homo sapiens, UniProt P50549 1-477); settings: protein: recombinant; tags: N-terminal GST; dsDNA, one strand shown
# Sequence of ETV1 (P50549 whole entry): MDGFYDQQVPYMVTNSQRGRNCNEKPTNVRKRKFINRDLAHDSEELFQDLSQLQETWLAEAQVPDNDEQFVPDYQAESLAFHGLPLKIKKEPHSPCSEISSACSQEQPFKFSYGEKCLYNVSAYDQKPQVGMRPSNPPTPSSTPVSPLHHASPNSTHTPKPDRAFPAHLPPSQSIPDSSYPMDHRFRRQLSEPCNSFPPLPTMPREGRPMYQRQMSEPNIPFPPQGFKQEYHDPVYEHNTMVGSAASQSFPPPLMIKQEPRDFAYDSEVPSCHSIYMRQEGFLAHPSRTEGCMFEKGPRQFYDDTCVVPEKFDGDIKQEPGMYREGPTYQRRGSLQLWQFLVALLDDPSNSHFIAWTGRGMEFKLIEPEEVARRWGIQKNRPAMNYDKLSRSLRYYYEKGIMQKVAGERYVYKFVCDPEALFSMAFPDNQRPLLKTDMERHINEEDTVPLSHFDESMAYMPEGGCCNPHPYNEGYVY
# How it was run: as §1
sequence,measurement,setting,value
TCCACA,binding signal,[1],"1.3 fold enrichment (6-mer frequency, TF over GST control)"
same,binding signal,[2],"1.27 fold enrichment (6-mer frequency, TF over GST control)"
same,binding signal,[3],"1.26 fold enrichment (6-mer frequency, TF over GST control)"
same,binding signal,[4],"1.19 fold enrichment (6-mer frequency, TF over GST control)"
same,binding signal,[5],"1.23 fold enrichment (6-mer frequency, TF over GST control)"
same,binding signal,[6],"1.25 fold enrichment (6-mer frequency, TF over GST control)"
same,binding signal,[7],"1.28 fold enrichment (6-mer frequency, TF over GST control)"
same,binding signal,[8],"1.14 fold enrichment (6-mer frequency, TF over GST control)"
same,binding signal,[9],"1.35 fold enrichment (6-mer frequency, TF over GST control)"
same,binding signal,[10],"1.21 fold enrichment (6-mer frequency, TF over GST control)"
same,binding signal,[11],"1.25 fold enrichment (6-mer frequency, TF over GST control)"
same,binding signal,[12],"1.36 fold enrichment (6-mer frequency, TF over GST control)"
same,binding signal,[13],"1.31 fold enrichment (6-mer frequency, TF over GST control)"
same,binding signal,[14],"1.27 fold enrichment (6-mer frequency, TF over GST control)"
same,binding signal,[15],"1.25 fold enrichment (6-mer frequency, TF over GST control)"
same,binding signal,[16],"1.17 fold enrichment (6-mer frequency, TF over GST control)"
same,binding signal,[17],"1.22 fold enrichment (6-mer frequency, TF over GST control)"
same,binding signal,[18],"1.1 fold enrichment (6-mer frequency, TF over GST control)"
same,binding signal,[19],"1.15 fold enrichment (6-mer frequency, TF over GST control)"
